Compounds without any hit were thinned out: in the full panel of roughly 83,000, 20% have a hit.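 Treatment: one concentration, 48 hours, 96-well format. Scoring: percent growth, with anything below 10 considered active.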 Values without a mark were called inactive. Activity calls are given as the source filed them.
Tests used:
Assay in all cases: NCI-60 one-dose screen, 48 h (100 = growth as untreated, 0 = no growth, -100 = all killed)
Settings in all cases: 10 µM unless noted
T-47D breast = system: T-47D breast
BT-549 breast = system: BT-549 breast
MDA-MB-435 melanoma = system: MDA-MB-435 melanoma
SW-620 colon = system: SW-620 colon
MCF7 breast = system: MCF7 breast
HCT-116 colon = system: HCT-116 colon
HCC-2998 colon = system: HCC-2998 colon
KM12 colon = system: KM12 colon

| Compound | growth (T-47D breast) | growth (BT-549 breast) | growth (MDA-MB-435 melanoma) | growth (SW-620 colon) | growth (MCF7 breast) | growth (HCT-116 colon) | growth (HCC-2998 colon) | growth (KM12 colon) |
| --- | --- | --- | --- | --- | --- | --- | --- | --- |
| C=CCn1c(C)nc2cc(Nc3nc(N4CCCC4)nc4ccccc34)ccc21 | 105% | 96.9% | 92.4% | 75% | 61.9% | 19.6% | 23.3% | 70.1% |
| CCN1CCN(c2nc(C)cc(NCc3cc(Nc4ccnc5cc(Cl)ccc45)ccc3F)n2)CC1 | -24.3% (active) | 36.1% | -88.4% (active) | 11.5% | 1.98% (active) | 2.33% (active) | -34.9% (active) | 26.9% |
| O=C(Nc1ccccc1)Nc1cccc(Oc2nnc(Cl)c3ccccc23)c1 | -18% (active) | 47.7% | 48.6% | 73.4% | -4.15% (active) | 10.6% | 52.8% | 43.6% |
| Nc1n[nH]c(-c2cc(Cl)ccc2O)c1-c1ccccc1 | 85.3% | 112% | 93.6% | 102% | 92.7% | 85.1% | 86.5% | 64.2% |
| COCCN(C(=O)c1ccc(F)cc1F)c1c(N)n(Cc2ccccc2)c(=O)[nH]c1=O | 103% | 135% | 105% | 108% | 108% | 102% | 106% | 105% |
| COc1ccc(-c2nc3sccn3c2-c2cc(-c3cc(OC)c(OC)c(OC)c3)on2)cc1 | 51.9% | 98.6% | 102% | 105% | 88.5% | 85.5% | 98.2% | 90.5% |
| CCCCn1c(=O)c2c(nc3n2CCCN3CCc2ccc(OCC(=O)NCCN(CC)CC)cc2)n(CCCC)c1=O | 53.6% | 67% | 63.6% | 79.2% | 36.6% | 36.4% | 56.8% | 77.5% |
| O=c1c2cc(F)ccc2sc2c(NCCN3CCCCC3)nc3ccccc3c12 | 66.9% | 75.1% | 29.5% | 29.1% | 15.8% | 25.3% | 13.9% | 29% |
| NC1=NCc2nc3ccccc3c(=O)n2C1 | 113% | 113% | 100% | 103% | 105% | 101% | 88.8% | 100% |
| N#Cc1c(-c2cccc(Cl)c2)cc(-c2cccc(Cl)c2)[nH]c1=O | 79.2% | 52.4% | 0.951% (active) | 50.2% | 53.8% | 67.1% | 82.6% | 56.1% |
| CC(=O)N1C(=S)NC(=O)C1Cn1c(-c2ccccc2)nc2ccccc21 (stereo not drawn) | 95.3% | 109% | 100% | 103% | 88.7% | 90.2% | 110% | 100% |
| C=C(C)[C@@H]1CC[C@]2(C(=O)NC3CCCCC3)CC[C@]3(C)[C@H](CC[C@@H]4[C@@]5(C)CCCNC(C)(C)[C@@H]5CC[C@]43C)[C@@H]12 | -32.8% (active) | 85.4% | 6.98% (active) | -76.1% (active) | 16.5% | -13.8% (active) | -16% (active) | 16.7% |
| CC1CC(C(C)(C)C)C(=O)C(C(C)(C)C)C1 (stereo not drawn) | 111% | 110% | 103% | 101% | 108% | 108% | 111% | 108% |
| Cc1cc(/C=C\c2ccc3ccccc3[n+]2C)c(O)c2ncccc12 | 18% | -19.4% (active) | 6.21% (active) | 15.1% | 5.19% (active) | -8.95% (active) | -3.25% (active) | 13.7% |
| COc1cc(-c2n/c(=C\c3c(O)[nH]c4ccc(Cl)cc34)cc3c2=Nc2ccccc2-3)cc(OC)c1OC | 32.7% | 101% | 16.6% | -29.5% (active) | 0.83% (active) | -73.5% (active) | 44.6% | 2.53% (active) |
| Cc1cc(NCc2cc(Nc3ccnc4cc(Cl)ccc34)ccc2F)nc(N2CCCC2)n1 | -59.7% (active) | 58.1% | -94.7% (active) | -1.87% (active) | -14.1% (active) | -53.5% (active) | -67.9% (active) | 12% |

| Compound | growth (T-47D breast) | growth (BT-549 breast) | growth (MDA-MB-435 melanoma) | growth (SW-620 colon) | growth (MCF7 breast) | growth (HCT-116 colon) | growth (HCC-2998 colon) | growth (KM12 colon) |
| --- | --- | --- | --- | --- | --- | --- | --- | --- |
| Clc1cc(Cl)cc(Nc2ccc3cc(OCCCN4CCOCC4)ccc3n2)c1 | 32% | 88.5% | 34.1% | -8.79% (active) | 8.56% (active) | 19.8% | -17.6% (active) | 8.59% (active) |
| COc1cccc2c1C(=O)c1c(O)c3c(c(O)c1C2=O)CC(O)(/C(C)=N/NC(=O)CCCCC(=O)N/N=C(\C)C1(O)Cc2c(O)c4c(c(O)c2C(OC2CC(N)C(O)C(C)O2)C1)C(=O)c1c(OC)cccc1C4=O)CC3OC1CC(N)C(O)C(C)O1 (stereo not drawn) | -16.2% [5 µM] (active) | -21.6% [5 µM] (active) | -87.6% [5 µM] (active) | -32.3% [5 µM] (active) | 2.23% [5 µM] (active) | -3.01% [5 µM] (active) | -53.9% [5 µM] (active) | -21.6% [5 µM] (active) |
| COc1cc(/C=N/n2c(CN3CCOCC3)nc3ccccc3c2=O)cc(OC)c1OC | 94.4% | 103% | 102% | 106% | 99.4% | 94.5% | 104% | 101% |
| N#Cc1c(N)nc(NCCO)nc1-c1ccc(F)cc1 | 79.7% | 98.6% | 104% | 99.8% | 97.3% | 93.7% | 105% | 103% |
| COc1ccc2c(c1)O/C(=C/c1ccc(OCC(=O)c3ccccc3)cc1)C2=O | 97.4% | 119% | 87% | 131% | 118% | 94.1% | 114% | 105% |
| Fc1c[c-]c(-c2ccccn2)c(F)c1.[CH3-].[Pt+2].c1ccc(P(C[PH+](c2ccccc2)c2ccccc2)c2ccccc2)cc1 | -5.03% (active) | -28.1% (active) | -51.8% (active) | -63.5% (active) | 6.04% (active) | -66% (active) | -27.5% (active) | -40.6% (active) |
| CC1(c2ccccc2)NC(=O)N(NC(=O)CSc2nc(-c3cccs3)nc3ccccc23)C1=O (stereo not drawn) | 95.9% | 110% | 103% | 109% | 106% | 93.6% | 98.4% | 103% |
| O=C(Nc1ccc(Nc2ccncc2)cc1)c1ccc(C(=O)Nc2ccc(Nc3ccncc3)cc2)cc1 | 33.8% | 123% | 48.8% | 42.2% | 26.8% | 32.7% | 87% | 47.4% |
| NC(=O)c1ccc[n+]([C@@H]2O[C@H](COP(=O)([O-])OP(=O)(O)OC[C@H]3O[C@@H](n4cnc5c(N)ncnc54)[C@H](O)[C@@H]3O)[C@@H](O)[C@H]2O)c1 | 114% | 95.9% | 104% | 107% | 102% | 94.7% | 100% | 101% |
| O=C(NC(Cc1nnc2n(Cc3ccccc3)c(=O)c3c4c(sc3n12)CCCC4)c1ccc(Cl)cc1)c1ccccc1 (stereo not drawn) | 85.3% | 107% | 56.8% | 73.1% | 84.9% | 87.1% | 68.5% | 98.7% |
| CCN(CC)c1nc(SCC(=O)Nc2nc3ccc(C)cc3s2)nc(-c2ccccc2)c1C#N | 75.8% | 93.3% | 98.5% | 97.9% | 85.1% | 83% | 110% | 104% |
| CN1CCN(C(=O)c2c3c(n4ccccc24)C(=O)c2ncccc2C3=O)CC1 | 93.3% | 57.3% | 76.1% | 37.6% | 26.9% | 44.1% | 70.9% | 65.4% |
| COc1cc(/C=C/C(=O)N2CCN(C(=O)c3cc(OC)c(OC)c(OC)c3)CC2)ccc1OCCCN1C(=O)c2cccc3cccc(c23)C1=O | 61.9% | 108% | 95.6% | 100% | 90.4% | 81.4% | 99.7% | 79.6% |
| c1c[nH]c(CNC2CCCCC2)c1 | 105% | 105% | 115% | 102% | 103% | 103% | 109% | 98.2% |
| NC(=S)N/N=C/Cc1ccccc1 | 49.3% | 119% | 124% | 102% | 21.5% | 6.31% (active) | 113% | 107% |

From PubChem BioAssay (NCI)
